Experimental data taken from the supplement of paper PMC4709259.
Where a name gives a salt, the structure may show the parent alone. ± gives the standard deviation.

Each molecule was assayed on Jurkat (assay: mean cell size (FSC-A) relative to DMSO control (fraction of control); higher = larger cells). Conditions: 48 h.
Summary of the method: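 Jurkat cells seeded at 600 cells/µl were incubated 1 h, then exposed for 48h to the Enzo Screen-Well FDA Approved Drug Library v2.0 at 25µM in 0.9% (v/v) final DMSO. Drugs that cut counts below 20% of controls were diluted 10-fold and retested, down to 25nM. Cell count and mean cell size (forward scatter area) were read on an Accuri C6 flow cytometer, relative to solvent-only controls. Plates held 6-12 controls; values are means of 3 biological replicates.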

SMILES	mean cell size
CC(=O)O[C@]1(C(C)=O)CC[C@H]2[C@@H]3C[C@H](C)C4=CC(=O)CC[C@]4(C)[C@H]3CC[C@@]21C [Medroxyprogesterone Acetate] (concentration: 25 µM)	0.956 ± 0.065
C[C@]12C=CC(=O)C=C1CC[C@@H]1[C@@H]2C(=O)C[C@@]2(C)[C@H]1CC[C@]2(O)C(=O)CO [Prednisone] (concentration: 25 µM)	1 ± 0.042
O=NN(CCCl)C(=O)NCCCl [Carmustine] (concentration: 25 µM)	1.066 ± 0.0089
CCOC(=O)C1=C(C)NC(C)=C(C(=O)OC)C1c1cccc(Cl)c1Cl (centres undefined) [Felodipine] (concentration: 25 µM)	0.9169 ± 0.007
CC(C)[C@H](N)C(=O)OCC(CO)OCn1cnc2c(=O)[nH]c(N)nc21 (some centres undefined) [Valganciclovir·HCl] (concentration: 25 µM)	1.06 ± 0.054
O=C1CC2(CCCC2)CC(=O)N1CCCCN1CCN(c2ncccn2)CC1 [Buspirone·HCl] (concentration: 25 µM)	0.9275 ± 0.0078
CN(C)CC[C@@H](c1ccc(Cl)cc1)c1ccccn1 [Dexchlorpheniramine Maleate] (concentration: 25 µM)	0.964 ± 0.033
CC(C)c1nc(CN(C)C(=O)N[C@H](C(=O)N[C@@H](Cc2ccccc2)C[C@H](O)[C@H](Cc2ccccc2)NC(=O)OCc2cncs2)C(C)C)cs1 [Ritonavir] (concentration: 25 µM)	0.999 ± 0.079
CCOC(=O)[C@H](CCc1ccccc1)N[C@@H](C)C(=O)N1Cc2cc(OC)c(OC)cc2C[C@H]1C(=O)O [Moexipril·HCl] (concentration: 25 µM)	0.9426 ± 0.0064
CCCC1O[C@@H]2C[C@H]3[C@@H]4CCC5=CC(=O)C=C[C@]5(C)[C@H]4[C@@H](O)C[C@]3(C)[C@]2(C(=O)CO)O1 (some centres undefined) [Budesonide] (concentration: 25 µM)	0.945 ± 0.037
C#Cc1cccc(Nc2ncnc3cc(OCCOC)c(OCCOC)cc23)c1 [Erlotinib] (concentration: 25 µM)	0.838 ± 0.026
CCC(=O)O[C@]1(C(=O)CCl)[C@@H](C)C[C@H]2[C@@H]3C[C@H](F)C4=CC(=O)C=C[C@]4(C)[C@@]3(F)[C@@H](O)C[C@@]21C [Halobetasol Propionate] (concentration: 25 µM)	0.971 ± 0.034
Nc1ncn([C@@H]2O[C@H](CO)[C@@H](O)[C@H]2O)c(=O)n1 [Azacitidine] (concentration: 25 µM)	0.9766 ± 0.0047
CN(C)CCc1c[nH]c2ccc(C[C@H]3COC(=O)N3)cc12 [Zolmitriptan] (concentration: 25 µM)	0.996 ± 0.017
CC(=O)OCC(=O)[C@@]1(O)CC[C@H]2[C@@H]3CCC4=CC(=O)CC[C@]4(C)[C@H]3[C@@H](O)C[C@@]21C [Hydrocortisone Acetate] (concentration: 25 µM)	0.959 ± 0.045
NC(N)=Nc1nc(CSCC/C(N)=N/S(N)(=O)=O)cs1 [Famotidine] (concentration: 25 µM)	0.979 ± 0.035
N=C(N)N [Guanidine·HCl] (concentration: 25 µM)	0.94 ± 0.018
CC(C)C[C@H](NC(=O)[C@H](Cc1ccccc1)NC(=O)c1cnccn1)B(O)O [Bortezomib] (concentration: 25 nM)	0.894 ± 0.064
C[C@@H]1O[C@@H]1P(=O)(O)O [Fosfomycin Calcium] (concentration: 25 µM)	0.916 ± 0.036
CCCCc1oc2ccccc2c1C(=O)c1cc(I)c(OCCN(CC)CC)c(I)c1 [Amiodarone·HCl] (concentration: 2.5 µM)	1.05 ± 0.018
C[C@@H](CN1CC(=O)NC(=O)C1)N1CC(=O)NC(=O)C1 [Dexrazoxane] (concentration: 25 µM)	0.9682 ± 0.0057
C[C@](N)(Cc1ccc(O)c(O)c1)C(=O)O [Methyldopa Sesquihydrate (L-Α-Methyl-Dopa Sesquihyrate)] (concentration: 25 µM)	0.958 ± 0.027
OC(CCN1CCCCC1)(c1ccccc1)C1CCCCC1 (centres undefined) [Trihexyphenidyl·HCl] (concentration: 25 µM)	1.04 ± 0.031
CC(=O)O[C@H]1C[C@@H]2CC[C@@H]3[C@H](CC[C@@]4(C)[C@H]3C[C@H]([N+]3(C)CCCCC3)[C@@H]4OC(C)=O)[C@@]2(C)C[C@@H]1N1CCCCC1 [Vecuronium Bromide] (concentration: 25 µM)	0.858 ± 0.043
